CCHF vOTU inh = blocks the CCHF virus ovarian tumor domain protease | 370,000 compounds, 0.55% hits | AID 651958 | CCHFV vOTU protease, Pep-AMC fluorescence | inhibition, % at 11.5 µM; in the data active = inhibition above about 30%; note: 0% = vehicle wells with enzyme and 100% = no enzyme wells
GDH-TPI counter-1 = counter-screen for M. tuberculosis FBA inhibitors: GDH-TPI coupled enzymes. inhibition, % at 4.8 µM. 360,000 compounds, 1.2% hits. GDH-TPI coupled enzyme counterscreen, NADH absorbance; in the data active = inhibition above about 30%;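 note: 0% = DMSO wells and 100% = wells lacking the enzyme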
RecA splice inh = blocks M. tuberculosis RecA intein splicing; inhibition, % (no concentration beside the values); AID 2221; P9WHJ3; cell-free RecA intein splicing, fluorescence; 290,000 compounds, 0.75% hits; in the data active = inhibition above about 30%;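 note: 0% = vehicle wells and 100% = reference inhibitor control wells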
SARS 3CLpro inh = SARS-CoV 3CLpro protease inhibition; recombinant SARS-CoV 3CLpro, quenched FRET peptide cleavage; 290,000 compounds, 0.14% hits; inhibition, % at 6 µM; P0C6X7; in the data active = inhibition above about 12%
VHR inh abs = blocks human VHR1 dual specificity phosphatase | P51452 | recombinant VHR phosphatase, pNPP absorbance | AID 1654 | inhibition, % at 13.3 µM | 290,000 compounds, 0.52% hits; in the data active = inhibition above about 50%
Target sequence (P51452 whole entry, looked up): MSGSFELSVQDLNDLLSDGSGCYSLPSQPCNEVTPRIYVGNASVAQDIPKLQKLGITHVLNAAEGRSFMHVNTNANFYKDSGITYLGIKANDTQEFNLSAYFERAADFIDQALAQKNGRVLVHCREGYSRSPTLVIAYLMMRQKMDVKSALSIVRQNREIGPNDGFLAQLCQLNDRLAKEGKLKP
FBA Mtb inh = inhibits M. tuberculosis FBA enzyme. 360,000 compounds, 2.3% hits. purified M. tuberculosis FBA, fluorescence read-out. inhibition, % at 1 µM. AID 588726. P9WQA3;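 note: 0% = vehicle and 100% = reference inhibitor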
Target sequence (P9WQA3 whole entry, looked up): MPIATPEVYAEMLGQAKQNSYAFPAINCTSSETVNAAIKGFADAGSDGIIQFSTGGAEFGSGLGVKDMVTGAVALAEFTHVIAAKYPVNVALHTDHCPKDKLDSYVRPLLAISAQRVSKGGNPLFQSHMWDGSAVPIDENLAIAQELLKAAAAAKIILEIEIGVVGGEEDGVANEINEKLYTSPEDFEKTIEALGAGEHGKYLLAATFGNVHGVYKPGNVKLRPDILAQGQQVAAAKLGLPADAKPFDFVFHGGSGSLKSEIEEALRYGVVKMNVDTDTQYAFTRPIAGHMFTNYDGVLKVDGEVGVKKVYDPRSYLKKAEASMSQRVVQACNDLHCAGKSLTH
Mtb FBA inh conf = confirmation of M. tuberculosis fructose-bisphosphate aldolase inhibitors; shares compounds with FBA Mtb inh; purified M. tuberculosis FBA, fluorescence read-out; inhibition, % at 1 µM; 5,600 compounds, 78% hits; AID 651616;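 note: 0% = vehicle wells and 100% = reference inhibitor wells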
GDH-TPI counter-2 = inhibits GDH-TPI coupling enzymes, flagging Mtb FBA hits | 5,600 compounds, 81% hits | shares compounds with FBA Mtb inh | GDH-TPI coupled enzyme counterscreen, fluorescence | AID 652141 | inhibition, % at 1 µM; in the data active = inhibition above about 10%
Starred values were filed as active, the others as inactive; / = not tested or not shown; + = active, no number. Sampled rows, rich in hits. Any-hit rate of the full collection: about 4.7%. Cut-off read from the data, not from the text of the source, unless noted: active = inhibition above about 27%; inactive = the rest.

SMILES | CCHF vOTU inh | GDH-TPI counter-1 | RecA splice inh | SARS 3CLpro inh | VHR inh abs | FBA Mtb inh | Mtb FBA inh conf | GDH-TPI counter-2
CCOC(=O)CNS(=O)(=O)c1ccc2c3c(cccc13)C(=O)N2CC | -40.3 | 8.8 | -308.5 | 1.8 | 4.7 | 59.1* | 46.0* | 40.7*
COC(=O)[C@]12C[C@H](CC(=O)NCc3cccs3)C(=O)N(CCC3=CCCCC3)C1=C[C@H](COCc1ccccc1)O[C@@H]2C | 8.3 | / | / | / | / | / | / | /
O=C(NN1CCOCC1)c1cc(-c2ccc(Br)s2)nc2ccccc12 | -16.9 | -0.7 | -0.4 | -1.8 | 4.8 | 5.5 | / | /
Cc1ccc2c(CN3CCCCC3)cc(=O)oc2c1C | -8.0 | 3.5 | 0.2 | -7.6 | 28.0 | -1.1 | / | /
CCOC(=O)[C@@]12CN(C(=O)OC(C)(C)C)CC=C1N(Cc1ccc(OC)cc1)C(=O)[C@H]2CC(=O)NCc1cccc(C(F)(F)F)c1 | 25.6 | / | / | / | / | / | / | /
Cc1oc2c(CN3CCCCC3C)c(O)ccc2c(=O)c1-c1ccc(Br)cc1 (configuration not stated) | -66.0 | 10.8 | -3.8 | -1.2 | -2.4 | 107.7* | 118.3* | 96.6*
COc1cc(Cn2c3ccc(NC(=O)CCc4ccc(O)cc4)cc3c(=O)n2C)ccc1F | -73.5 | 9.3 | / | / | / | 111.0* | 168.7* | 125.4*
COc1ccccc1N(CC(=O)Nc1cc(S(=O)(=O)N(C)C)ccc1C)S(=O)(=O)c1cccs1 | -7.7 | 4.4 | / | / | / | -2.7 | / | /
COc1ccccc1-c1cc(C(=O)O)c2c(=O)n(C)c(=O)n(Cc3ccccc3)c2n1 | -7.5 | 3.4 | -3.5 | -2.1 | 17.0 | 38.2* | -2.8 | -5.0
CCN1CCN(CCNC(=O)c2ccc3nc(-c4cccc(C)c4)c(-c4cccc(C)c4)nc3c2)CC1 | -61.6 | 17.6 | -3.6 | 5.9 | 12.3 | 29.8* | 59.4* | 50.7*
Cn1ccnc1-c1ccc(-c2nccn2C)cc1 | -4.3 | -7.0 | / | 6.1 | -4.9 | 52.2* | + | 186.4*
COc1ccc(C)cc1NC(=O)C1CCCN1C(=O)OCc1ccccc1 (configuration not stated) | 5.0 | 21.4 | 1.9 | 1.9 | -9.6 | 0.8 | / | /
O=C(NCC1CCCO1)c1onc(CSc2ccc(F)c(F)c2)c1C(=O)O (configuration not stated) | 1.0 | -6.0 | 0.1 | 4.0 | 24.6 | 45.2* | 92.4* | 61.1*
COc1ccccc1Cn1c(=O)oc2ccccc21 | -9.2 | 7.1 | / | / | / | -1.1 | / | /
Cc1ccc(-c2csc3nc4ccc(C(=O)NCCO)cc4c(=O)n23)cc1 | -44.0 | 5.1 | -49.7 | / | -0.7 | 30.8* | + | +
CCCCc1cc(=O)oc2cc(C)cc(OCC(=O)NCC3CCC(C(=O)O)CC3)c12 (configuration not stated) | -28.8 | 2.1 | -4.3 | 1.2 | 12.5 | 67.0* | -0.5 | -1.6
COCCNC(=O)c1oc2ccc3c(c2c1C)C(O)CC(C)(C)O3 (configuration not stated) | -12.9 | 11.0 | -0.7 | -0.6 | 56.9* | 37.5* | 51.9* | 41.6*
CN1c2ccccc2Oc2nnc(Cl)cc21 | -47.8 | 7.0 | -37.5 | 1.4 | 11.8 | 28.1* | 50.5* | 37.6*
CC(=O)Nc1nc2ccc(-c3nc4ccccc4o3)cc2s1 | -22.5 | 23.4 | -1.5 | -4.1 | -4.8 | 104.8* | 92.4* | 75.2*
Cc1ccccc1CC(=O)Nc1ccc(S(=O)(=O)N2CCOCC2)cc1 | -11.5 | -10.0 | 1.5 | -1.9 | 16.7 | -1.0 | / | /
Cc1ccn2cc(-c3cccc(NC(=O)CCC(=O)O)c3)nc2c1 | -22.1 | 7.5 | -3.5 | 8.4 | 8.1 | 44.0* | 44.7* | 33.6*
COc1cc(C2/C(=C(/O)c3ccccc3)C(=O)C(=O)N2c2ccccn2)ccc1O (configuration not stated) | -2.4 | 1.9 | -5.2 | 0.5 | 3.1 | -1.4 | / | /
COC(=O)c1ccc(CNC(=O)COC(=O)/C=C/c2cccc(OC)c2)cc1 | -5.8 | 8.8 | / | / | / | 27.5* | 167.7* | 156.6*
CCOC(=O)c1sc2nc(C)nc(NCc3ccccc3)c2c1C | -7.5 | 6.7 | 3.3 | -2.7 | -1.2 | 53.5* | -4.3 | 0.4
CC(C)Nc1nc(Nc2ccc(C(N)=O)cc2)c2sccc2n1 | 1.4 | 9.7 | / | / | / | -1.9 | / | /
SMILES | CCHF vOTU inh | GDH-TPI counter-1 | RecA splice inh | SARS 3CLpro inh | VHR inh abs | FBA Mtb inh | Mtb FBA inh conf | GDH-TPI counter-2
C=Cc1ccc(Cn2c(C)c(C(=O)NCc3ccccc3C(F)(F)F)sc2=O)cc1 | 7.5 | 4.3 | / | / | / | -0.7 | / | /
CN1CCN(C2CN(Cc3cn(Cc4ccc(F)cc4)nn3)S(=O)(=O)C2)CC1 (configuration not stated) | -3.5 | / | / | / | / | / | / | /
COc1ccc(OC)c(-c2nnc(-c3ccc(C)o3)o2)c1 | -58.0 | 23.7 | -0.1 | 1.4 | -0.1 | 103.3* | 101.1* | 83.6*
CCCCOCC1CN(CCCC)S(=O)(=O)c2c(NCc3cc(OC)c(OC)c(OC)c3)cccc2O1 (configuration not stated) | 18.2 | / | / | / | / | / | / | /
COc1ccccc1-c1cc(C(F)(F)F)nc(S(=O)(=O)CCCC(=O)NC(C)C)n1 | -7.1 | 4.5 | 22.0 | -1.5 | 9.5 | 6.3 | / | /
O=C(Cc1ccc(Cl)cc1)NCCCn1ccnc1 | -8.6 | 9.5 | 3.9 | 4.7 | -1.8 | -0.7 | / | /
Cc1cc(=O)oc2cc(OCC(=O)OCC(=O)NC(C)C)ccc12 | -26.0 | 12.6 | / | 0.9 | -14.4 | 48.2* | 106.9* | 84.9*
COc1cccc(-c2c(NC(C)=O)n(C)c3ccccc3c2=O)c1 | -6.1 | 11.4 | 2.3 | -5.2 | -1.2 | 3.5 | / | /
O=C(Cc1n[nH]c(=O)c2ccccc12)Nc1cc(C(F)(F)F)ccc1-n1cncn1 | -4.3 | -17.9 | / | / | / | -2.4 | / | /
O=C(CSc1n[nH]c(-c2ccc(S(=O)(=O)N3CCCCC3)cc2)n1)Nc1nccs1 | -5.6 | 17.5 | 4.6 | 4.7 | -10.2 | 61.3* | 64.6* | 47.2*
COC(=O)c1sccc1Oc1ccc(Cl)cc1N1C(=O)CCC1=O | -8.7 | 11.0 | 0.8 | 3.9 | 0.4 | 3.5 | / | /
C#CCN1CC(N(C)CCOC(=O)CCCc2ccccc2)CS1(=O)=O (configuration not stated) | -0.6 | / | / | / | / | / | / | /
O=C(Cn1nc(C(=O)O)c2ccccc2c1=O)Nc1ccc(Cl)c(S(=O)(=O)N2CCOCC2)c1 | 13.8 | 3.5 | / | / | / | 2.6 | / | /
O=S(=O)(c1ccccc1)n1ccc(-c2cnc(-c3ccccc3)s2)n1 | -11.0 | 5.2 | 1.3 | -0.2 | 26.9 | 2.0 | / | /
CCOC(=O)NN1C(=O)c2ccccc2NC1c1ccc(N(C)C)cc1 (configuration not stated) | -9.3 | 16.7 | 4.6 | -0.8 | 17.0 | 9.6 | / | /
COCCNC(=O)c1cc(-c2ccc(-c3ccccc3)cc2)nc2ccccc12 | -44.0 | 16.8 | 2.7 | 0.6 | 5.4 | 107.6* | + | +
COc1ccc(Br)cc1CN(C)CC(O)COc1ccc(Br)cc1 (configuration not stated) | 5.0 | 16.4 | 6.1 | 3.3 | 38.4 | 53.2* | 66.7* | 53.6*

High-throughput results (PubChem BioAssay)
